What follows are molecules tested against AMP-activated protein kinase, AMPK (Homo sapiens) (UniProt P54646+O43741+P54619+Q9UGJ0+Q9Y478+Q13131+Q9UGI9) (assay: AMP-dependent Kinase enzyme assay. An in vitro enzyme assay that detects ADP turnover that is directly proportional to AMPK activity. This uses naive AMPK that is activated during the assay with MK-8722). Conditions: 30 µM.
Type: functional
Design: scale not given: direction of the effect not stated beside the values

Question: How did the Percent Effect turn out when `Cc1c(C(=O)NC2CCCOC2)nnn1-c1ccc(Cl)cc1F` (centres undefined) was run?
Answer: Its Percent Effect is 0.0565%.

Question: With `Cc1[nH]ccc1C(=O)N1CCCC(c2ccc(C(=O)O)cc2)C1` (centres undefined) as the molecule, how does the Percent Effect read?
Answer: The Percent Effect was -0.307%.

Question: How did the Percent Effect turn out when `O=C(CCN1CCOCC1)Nc1cccc(CNCc2ccsc2)c1` was run?
Answer: Its Percent Effect is -5.46%.

Question: Which Percent Effect does the source give for `COc1cc(CCC(=O)N2CCC(c3cc4ncc(C)nc4[nH]3)C2)on1` (centres undefined) here?
Answer: The Percent Effect was -0.349%.

Question: `CC1CN(Cc2cccc(CN)c2)CCO1` (centres undefined) was tested. Which Percent Effect did it give?
Answer: Its Percent Effect is -4.57%.

Question: For `COc1ncc(NCc2ccc(Cl)c(Cl)c2)cc1C(N)=O`, which Percent Effect is on record?
Answer: The Percent Effect was 18.2%.

Question: `CNC(=O)c1ccc(C2CN(c3cc(C)nc(N)n3)CCO2)nc1` (centres undefined) was tested. Which Percent Effect did it give?
Answer: The Percent Effect was -3.96%.

Question: How did the Percent Effect turn out when `COCCN1CCN(Cc2coc(-c3ccccc3Cl)n2)CC1` was run?
Answer: The Percent Effect was -1.56%.

Question: Which Percent Effect does the source give for `CCN(CC)S(=O)(=O)N1CCCC(c2ncc3c(n2)CCN(C)C3)C1` (centres undefined) here?
Answer: Its Percent Effect is -4.24%.

Question: With `Cc1ccc(OCC(=O)N2CCOCC(O)(CN3CCCC3)C2)cc1C` (centres undefined) as the molecule, how does the Percent Effect read?
Answer: Its Percent Effect is 8.56%.

Question: `NC(=O)CN(Cc1ncc(-c2ccccc2)o1)C1CCCC1` was tested. Which Percent Effect did it give?
Answer: Its Percent Effect is -1.01%.

Question: `Cc1cc(C)cc(-n2ncc3c2CCCC3N)c1` (centres undefined) was tested. Which Percent Effect did it give?
Answer: The Percent Effect was 15.1%.

Question: Which Percent Effect does the source give for `CN(C)CCN(C)C(=O)c1cn(CC2CCCCC2)nn1` here?
Answer: Its Percent Effect is 10.7%.

Question: How did the Percent Effect turn out when `NCC(CO)Cc1ccc(C(F)(F)F)cc1` (centres undefined) was run?
Answer: The Percent Effect was -3.66%.

Question: Which Percent Effect does the source give for `CN(Cc1nc2ccccc2[nH]1)C(=O)CN(C)c1ccc(Cl)cn1` here?
Answer: Its Percent Effect is -0.551%.

Question: With `COc1cccc(-c2nc(CNCc3cccnc3)cs2)c1` as the molecule, how does the Percent Effect read?
Answer: Its Percent Effect is -1.6%.

Question: For `c1cncc(OC2CCN(CCn3cc4ccccc4n3)CC2)c1`, which Percent Effect is on record?
Answer: The Percent Effect was 13.1%.

Question: For `O=C1CN(Cc2cn(C3CCN(C4CSCCSC4)CC3)nn2)CCN1`, which Percent Effect is on record?
Answer: Its Percent Effect is -9.53%.

Question: For `CC1CCN(CCNC(=O)c2sccc2C2CC2)CC1`, which Percent Effect is on record?
Answer: Its Percent Effect is 5.67%.

Reference: ChEMBL document CHEMBL3988442, “University of Dundee, Small-Polar-MMV Screening Library” (2021)
